Assay results from PubChem BioAssay AID1159580 (chemical genetic matrix, 2015).
Out of some 5,500 compounds screened, about 2,000 (36%) were called active. Another 18% or so got no clear call; they are omitted. Cut-off read from the data, not from the text of the source: active = normalized growth mostly below about 0.91 (no sharp cut-off); inconclusive = no clear call, values can overlap the other calls; inactive = mostly above about 0.92. The list shows a part of the results.

Assay: chemical genetic growth profiling, strain panel (AID 1159580);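 note: tested at 20 µM; growth read once vehicle control cultures reached saturation at 30 °C; 1 = growth at the plate median or of vehicle wells; lower values mean less growth of the strain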
Details: growth OD

Measured: normalized growth

C=CCN1CC[C@]23c4c5ccc(O)c4OC2C(=O)CC[C@@]3(O)[C@H]1C5 (some centres not stated)
inactive: S. cerevisiae deletion strains, locus YJR075W, strain HOC1, stronger effect = lower value 1 | S. cerevisiae deletion strains, locus YKL009W, strain mrt4, stronger effect = lower value 0.977 | S. cerevisiae deletion strains, locus YKL068W, stronger effect = lower value 0.993 | S. cerevisiae deletion strains, locus YKL085W, strain MDH1 (second series), stronger effect = lower value 1 | S. cerevisiae deletion strains, locus YKL085W, strain MDH1, stronger effect = lower value 1 | S. cerevisiae deletion strains, locus YKL160W, strain elf1, stronger effect = lower value 0.975 | S. cerevisiae deletion strains, locus YKL190W, strain CNB1, stronger effect = lower value 1 | S. cerevisiae deletion strains, locus YKR001C, strain vps1, stronger effect = lower value 0.989 | S. cerevisiae deletion strains, locus YKR026C, strain gcn3, stronger effect = lower value 0.979 | S. cerevisiae deletion strains, locus YKR091W, strain srl3, stronger effect = lower value 0.973 | S. cerevisiae deletion strains, locus YLL001W, strain dnm1, stronger effect = lower value 0.983 | S. cerevisiae deletion strains, locus YLL026W, stronger effect = lower value 0.988 | S. cerevisiae deletion strains, locus YLL041C, strain sdh2, stronger effect = lower value 0.963 | S. cerevisiae deletion strains, locus YLR027C, strain aat2, stronger effect = lower value 0.976 | S. cerevisiae deletion strains, locus YLR039C, strain RIC1, stronger effect = lower value 1 | S. cerevisiae deletion strains, locus YLR058C, strain SHM2, stronger effect = lower value 1.01 | S. cerevisiae deletion strains, locus YLR102C, strain apc9, stronger effect = lower value 0.998 | S. cerevisiae deletion strains, locus YLR113W, strain HOG1, stronger effect = lower value 0.973 | S. cerevisiae deletion strains, locus YLR221C, strain rsa3, stronger effect = lower value 0.982 | S. cerevisiae deletion strains, locus YLR258W, strain gsy2, stronger effect = lower value 0.983 | S. cerevisiae deletion strains, locus YLR262C, strain YPT6 (second series), stronger effect = lower value 0.97 | S. cerevisiae deletion strains, locus YLR262C, strain YPT6, stronger effect = lower value 1.04 | S. cerevisiae deletion strains, locus YLR268W, strain sec22, stronger effect = lower value 1.04 | S. cerevisiae deletion strains, locus YLR320W, strain mms22, stronger effect = lower value 0.969 | S. cerevisiae deletion strains, locus YLR330W, strain CHS5, stronger effect = lower value 1.01 | S. cerevisiae deletion strains, locus YLR342W, strain FKS1 (second series), stronger effect = lower value 1.01 | S. cerevisiae deletion strains, locus YLR342W, strain FKS1, stronger effect = lower value 0.962 | S. cerevisiae deletion strains, locus YLR357W, strain rsc2, stronger effect = lower value 0.939 | S. cerevisiae deletion strains, locus YLR370C, strain arc18, stronger effect = lower value 0.973 | S. cerevisiae deletion strains, locus YLR371W, strain rom2, stronger effect = lower value 0.976 | S. cerevisiae deletion strains, locus YLR384C, strain iki3, stronger effect = lower value 0.963 | S. cerevisiae deletion strains, locus YLR418C, strain cdc73, stronger effect = lower value 0.999 | S. cerevisiae deletion strains, locus YML016C, strain PPZ1, stronger effect = lower value 1.01 | S. cerevisiae deletion strains, locus YML032C, strain rad52, stronger effect = lower value 1.02 | S. cerevisiae deletion strains, locus YML120C, strain ndi1, stronger effect = lower value 0.974 | S. cerevisiae deletion strains, locus YML124C, strain tub3, stronger effect = lower value 0.991 | S. cerevisiae deletion strains, locus YMR058W, strain fet3, stronger effect = lower value 0.98 | S. cerevisiae deletion strains, locus YMR078C, strain ctf18, stronger effect = lower value 1 | S. cerevisiae deletion strains, locus YMR125W, strain sto1, stronger effect = lower value 0.936 | S. cerevisiae deletion strains, locus YMR129W, stronger effect = lower value 0.954 | S. cerevisiae deletion strains, locus YMR205C, strain PFK2, stronger effect = lower value 0.979 | S. cerevisiae deletion strains, locus YMR223W, strain ubp8, stronger effect = lower value 0.99 | S. cerevisiae deletion strains, locus YMR231W, strain pep5, stronger effect = lower value 0.977 | S. cerevisiae deletion strains, locus YMR263W, strain SAP30, stronger effect = lower value 1.02 | S. cerevisiae deletion strains, locus YMR307W, strain GAS1, stronger effect = lower value 1.05 | S. cerevisiae deletion strains, locus YNL067W, strain RPL9B, stronger effect = lower value 1.02 | S. cerevisiae deletion strains, locus YNL071W, strain lat1, stronger effect = lower value 0.956 | S. cerevisiae deletion strains, locus YNL128W, strain TEP1, stronger effect = lower value 1.01 | S. cerevisiae deletion strains, locus YNL153C, strain GIM3, stronger effect = lower value 1.02 | S. cerevisiae deletion strains, locus YNL183C, strain NPR1, stronger effect = lower value 0.941 | S. cerevisiae deletion strains, locus YNL209W, strain ssb2, stronger effect = lower value 0.945 | S. cerevisiae deletion strains, locus YNL233W, strain BNI4, stronger effect = lower value 1.03 | S. cerevisiae deletion strains, locus YNL248C, strain rpa49, stronger effect = lower value 0.948 | S. cerevisiae deletion strains, locus YNL250W, strain rad50, stronger effect = lower value 0.988 | S. cerevisiae deletion strains, locus YNL271C, strain bni1, stronger effect = lower value 0.998 | S. cerevisiae deletion strains, locus YNL298W, strain CLA4, stronger effect = lower value 1.01 | S. cerevisiae deletion strains, locus YNL307C, strain MCK1, stronger effect = lower value 0.996 | S. cerevisiae deletion strains, locus YNL322C, strain KRE1 (second series), stronger effect = lower value 0.927 | S. cerevisiae deletion strains, locus YNL322C, strain KRE1, stronger effect = lower value 1 | S. cerevisiae deletion strains, locus YNR049C, strain mso1, stronger effect = lower value 0.973 | S. cerevisiae deletion strains, locus YNR052C, strain pop2, stronger effect = lower value 1 | S. cerevisiae deletion strains, locus YOL006C, strain TOP1, stronger effect = lower value 1.07 | S. cerevisiae deletion strains, locus YOL012C, strain htz1 0.779 | S. cerevisiae deletion strains, locus YOL147C, strain pex11, stronger effect = lower value 0.996 | S. cerevisiae deletion strains, locus YOR001W, strain rrp6, stronger effect = lower value 0.97 | S. cerevisiae deletion strains, locus YOR061W, strain CKA2, stronger effect = lower value 1.02 | S. cerevisiae deletion strains, locus YOR069W, strain VPS5, stronger effect = lower value 1.01 | S. cerevisiae deletion strains, locus YOR070C, strain gyp1, stronger effect = lower value 0.964 | S. cerevisiae deletion strains, locus YOR080W, strain dia2, stronger effect = lower value 0.969 | S. cerevisiae deletion strains, locus YOR083W, strain WHI5, stronger effect = lower value 0.979 | S. cerevisiae deletion strains, locus YOR106W, strain vam3, stronger effect = lower value 0.948 | S. cerevisiae deletion strains, locus YOR136W, strain idh2, stronger effect = lower value 0.995 | S. cerevisiae deletion strains, locus YOR144C, strain elg1, stronger effect = lower value 1 | S. cerevisiae deletion strains, locus YOR184W, strain ser1, stronger effect = lower value 0.998 | S. cerevisiae deletion strains, locus YOR231W, strain MKK1, stronger effect = lower value 0.994 | S. cerevisiae deletion strains, locus YOR265W, strain rbl2, stronger effect = lower value 0.983 | S. cerevisiae deletion strains, locus YOR270C, strain vph1, stronger effect = lower value 0.935 | S. cerevisiae deletion strains, locus YOR290C, strain snf2, stronger effect = lower value 0.968 | S. cerevisiae deletion strains, locus YOR316C, strain cot1, stronger effect = lower value 0.994 | S. cerevisiae deletion strains, locus YPL051W, strain arl3, stronger effect = lower value 0.983 | S. cerevisiae deletion strains, locus YPL055C, strain LGE1, stronger effect = lower value 1.01 | S. cerevisiae deletion strains, locus YPL078C, strain atp4, stronger effect = lower value 0.968 | S. cerevisiae deletion strains, locus YPL106C, strain sse1, stronger effect = lower value 0.957 | S. cerevisiae deletion strains, locus YPL240C, strain hsp82, stronger effect = lower value 0.965 | S. cerevisiae deletion strains, locus YPL241C, strain CIN2, stronger effect = lower value 1.01 | S. cerevisiae deletion strains, locus YPL256C, strain CLN2, stronger effect = lower value 0.979 | S. cerevisiae deletion strains, locus YPR119W, strain clb2, stronger effect = lower value 1 | S. cerevisiae deletion strains, locus YPR141C, strain kar3, stronger effect = lower value 0.996 | S. cerevisiae deletion strains, locus YPR163C, strain tif3, stronger effect = lower value 0.996 | S. cerevisiae deletion strains, locus YPR167C, strain met16, stronger effect = lower value 1 | S. cerevisiae deletion strains, strain wtn01, stronger effect = lower value 1.01 | S. cerevisiae strains, strain wild type, stronger effect = lower value 1.01
